Measured values from PubChem BioAssay AID1508625 (Wald Lab, School of Medicine, Case Western Reserve …, 2021).

Assay: enhancers of NK cell killing of ovarian tumor cells, primary screen, imaging, OVCAR3, primary NK cells, calcein-AM imaging (AID 1508625);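 note: compound given to NK cells 16 h before adding targets at 1.5 to 1 ratio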
Conditions: OVCAR3 lysis by primary NK cells, at 5 µM; z-score: measured here: robust Z-score, single-point normalisation

N[n+]1cnn(CC(=O)c2ccccc2)c1
corrected activity, negative = more killing: -7.75% | z-score: -2.46

CCOc1ccc(S(=O)(=O)Nc2ccc(OC(F)(F)F)cc2)c2cccnc12
corrected activity, negative = more killing: -1.89% | z-score: -0.602

COc1cccc(CCNc2ccc(N3C(=O)C4CCC(C)CC4C3=O)cc2[N+](=O)[O-])c1 (stereo unspecified)
corrected activity, negative = more killing: -3.2% | z-score: -1.17

COc1ccc(C(O)=C2C(=O)C(=O)N(c3ccccn3)C2c2ccc(C(C)C)cc2)cc1 (stereo unspecified)
corrected activity, negative = more killing: -1.15% | z-score: -0.498

CCCCCCCNC(=O)c1ccc2c(c1)ncn2-c1cccc(F)c1
corrected activity, negative = more killing: -3.62% | z-score: -0.976

CN(C(=O)Cn1ncc2c(=O)oc3ccccc3c21)c1ccc(Br)cc1
corrected activity, negative = more killing: -6.99% | z-score: -1.72

CC(C)NCCCCOc1ccccc1-c1ccccc1
corrected activity, negative = more killing: 1.68% | z-score: 0.626

CC(=O)Nc1cccc(N=Cc2cc(Cc3ccccc3)cc([N+](=O)[O-])c2O)c1
corrected activity, negative = more killing: -1.97% | z-score: -0.698

Cc1cc2nc3sc(=Cc4ccc(Cl)cc4Cl)c(=O)n3c2cc1C
corrected activity, negative = more killing: -1.46% | z-score: -0.755

CCc1ccc(NS(=O)(=O)c2ccc3[nH]cc(C(=O)N(C)Cc4ccccc4)c(=O)c3c2)cc1
corrected activity, negative = more killing: -2.32% | z-score: -0.569

CSCCOC(=O)C1=C(C)NC(=O)NC1c1cccc([N+](=O)[O-])c1 (stereo unspecified)
corrected activity, negative = more killing: 0.214% | z-score: 0.0664

CCCCn1c(=S)[nH]c2cc3ccccc3cc2c1=O
corrected activity, negative = more killing: -1.52% | z-score: -0.403

CC(=O)c1ccc(NC(=O)c2ccc(N)cc2)cc1
corrected activity, negative = more killing: -8.59% | z-score: -1.81

O=C(Nc1ccc2c(c1)OCCO2)c1cc2cc3ccc(Cl)cc3nc2o1
corrected activity, negative = more killing: -3.48% | z-score: -0.854

CC1(C)CC(=O)C(CCC(=O)c2ccccc2)C(C)(C)N1 (stereo unspecified)
corrected activity, negative = more killing: -2.46% | z-score: -0.733

Cc1ccccc1N1C(=O)c2ccc(C(=O)Nc3cccc([N+](=O)[O-])c3)cc2C1=O
corrected activity, negative = more killing: -3.72% | z-score: -1.15

COCCNC(=O)c1c[nH]c2ccc(S(=O)(=O)Nc3ccc4c(c3)OCCO4)cc2c1=O
corrected activity, negative = more killing: -5.25% | z-score: -1.29

Cc1ccc(C2C(C(=O)c3ccco3)=C(O)C(=O)N2c2nnc(C)s2)cc1 (stereo unspecified)
corrected activity, negative = more killing: -5.27% | z-score: -2.29

CN1C(=O)c2ccccc2C(C(=O)Nc2ccc3c(c2)OCCO3)C1c1cccs1 (stereo unspecified)
corrected activity, negative = more killing: -7.21% | z-score: -1.79

Cc1ccc(C(=O)COC(=O)c2ccc(N3C(=O)C4CCC(C)CC4C3=O)cc2)cc1[N+](=O)[O-] (stereo unspecified)
corrected activity, negative = more killing: -2.55% | z-score: -1.37

CCCC12CN3CC(C)(CN(C1)C31C(=O)Nc3ccc(Br)cc31)C2=O (stereo unspecified)
corrected activity, negative = more killing: -2.13% | z-score: -0.876

Cc1ccc(N2CC(C(=O)Nc3cccc(C)n3)CC2=O)cc1 (stereo unspecified)
corrected activity, negative = more killing: -3% | z-score: -1.13

O=C(Oc1ccccc1C(=S)N1CCOCC1)c1ccc(Br)cc1
corrected activity, negative = more killing: -4.68% | z-score: -1.45

CCOc1cccc(C=NN2CCN(Cc3ccccc3)CC2)c1O
corrected activity, negative = more killing: -2.77% | z-score: -1.21

COc1ccccc1OCCCCCCN1CCOCC1
corrected activity, negative = more killing: -4.44% | z-score: -1.82

Cc1cc(C)cc(-n2cnc3cc(C(=O)NC4CCCCCC4)ccc32)c1
corrected activity, negative = more killing: -4.5% | z-score: -1.21

CCOC(=O)Cc1c(C)nc2cc(-c3ccc(C(C)(C)C)cc3)[nH]n2c1=O
corrected activity, negative = more killing: -7.93% | z-score: -2.37

CCC1CCCCN1C(=O)c1sc2ncn(Cc3ccccc3F)c(=O)c2c1C (stereo unspecified)
corrected activity, negative = more killing: -3.67% | z-score: -1.34

Cc1ccc(C=C(NC(=O)c2ccc(C)cc2)c2nc3ccccc3[nH]2)cc1
corrected activity, negative = more killing: -1.41% | z-score: -0.73

O=[N+]([O-])c1cccc(CN2CCN3CCCC3C2C2CCCCC2)c1 (stereo unspecified)
corrected activity, negative = more killing: 0.41% | z-score: 0.179

S=C(c1nc2ccccc2[nH]1)N1CCOCC1
corrected activity, negative = more killing: -3.36% | z-score: -1.07

O=C(c1ccncc1)N1CCN(CC2CC=CCC2)CC1 (stereo unspecified)
corrected activity, negative = more killing: -3.11% | z-score: -1.39

COC(=O)c1ccc(C=NNc2nc(-c3ccc(Cl)cc3)cs2)cc1
corrected activity, negative = more killing: -2.03% | z-score: -0.861

CC1CCCC(C(=O)OCc2ccccc2)N1 (stereo unspecified)
corrected activity, negative = more killing: -4.16% | z-score: -1.64

Cc1cc(Cl)nc(Cl)c1C(=O)O
corrected activity, negative = more killing: 0.175% | z-score: 0.0658

CCOc1cc(C(=S)N2CCCCC2)ccc1OC(=O)c1ccc(OC)cc1
corrected activity, negative = more killing: -5.85% | z-score: -2.2

COC(=O)c1ccc(CSc2nc3c(cnn3-c3ccc(C)cc3)c(=O)[nH]2)o1
corrected activity, negative = more killing: -3.63% | z-score: -0.89

Cc1sc2ncn(CC(=O)Nc3ccc(Oc4ccccc4)cc3)c(=O)c2c1S(=O)(=O)N1CCN(C)CC1
corrected activity, negative = more killing: -6.04% | z-score: -1.5

Cc1cccc(N2C(=O)c3ccc(NC(=O)c4ccc(Br)cc4)cc3C2=O)c1
corrected activity, negative = more killing: -3.53% | z-score: -1.25

CCC(SC1=NCCS1)C(=O)Nc1ccc(S(N)(=O)=O)cc1 (stereo unspecified)
corrected activity, negative = more killing: -2.81% | z-score: -1.06

COc1cc2c(cc1NCc1ccccn1)oc1ccccc12
corrected activity, negative = more killing: -2.51% | z-score: -1.12

COc1cc(OC)c(CNc2ccc(F)cc2C)cc1Br
corrected activity, negative = more killing: -7.05% | z-score: -2.24

CC(C)Oc1ccc(CNC2CCOC(C)(C)C2)cc1 (stereo unspecified)
corrected activity, negative = more killing: -3.04% | z-score: -1.2

COC(=O)c1cc(C=O)c(O)c(C=O)c1
corrected activity, negative = more killing: -2.3% | z-score: -1.01

COC(=O)c1ccc(COC(=O)c2cc3ccccc3oc2=O)cc1
corrected activity, negative = more killing: -2.06% | z-score: -1.15

CCOc1ccc(-n2c(=O)c3c(C)c(C)sc3n(CC(=O)N3CC(C)CC(C)C3)c2=O)cc1 (stereo unspecified)
corrected activity, negative = more killing: -4.39% | z-score: -1.25

COc1ccc(C)cc1NC(=O)c1oc(=O)c2ccccc2c1-c1ccccc1
corrected activity, negative = more killing: -11.3% | z-score: -2.78

c1cc2c(cc1Nc1nc(-c3ccc(C4CCCCC4)cc3)cs1)OCO2
corrected activity, negative = more killing: 0.134% | z-score: 0.0696

O=C1C(=O)N(CCO)C(c2ccc(Br)cc2)C1=C(O)c1ccccc1 (stereo unspecified)
corrected activity, negative = more killing: -2.24% | z-score: -0.856

CCc1ccc(NC(=O)c2ccccc2NC(=O)c2cccc(OC)c2)cc1
corrected activity, negative = more killing: 1.91% | z-score: 1.06

CC1=NNC(=O)C1CCC(=O)NN=Cc1ccncc1 (stereo unspecified)
corrected activity, negative = more killing: -4.86% | z-score: -2.12

Clc1ccc(CSc2ncnc3c2oc2ccccc23)cc1
corrected activity, negative = more killing: -4.09% | z-score: -1.16

COc1ccc(OC)c(NC(=O)C(N)=O)c1
corrected activity, negative = more killing: 1.08% | z-score: 0.459

O=C(CCCn1c(=S)[nH]c2cc3c(cc2c1=O)OCO3)NCCCN1CCOCC1
corrected activity, negative = more killing: -7.74% | z-score: -2.05

Cc1ccc2nc(NC(=O)COC(=O)c3ccc(Br)o3)sc2c1
corrected activity, negative = more killing: -3.82% | z-score: -1.44

CC(=O)C1C(=O)CC(c2ccccc2)CC1=O (stereo unspecified)
corrected activity, negative = more killing: -5.17% | z-score: -2.04

CCOC(=O)c1c(NC(=O)c2ccc(C(=O)c3ccccc3)cc2)sc2c1CCCC2
corrected activity, negative = more killing: -3.96% | z-score: -0.836

COc1ccc(C(=O)Nc2ccc(NC(=O)c3ccc(C(C)(C)C)cc3)cc2)cc1[N+](=O)[O-]
corrected activity, negative = more killing: -5.92% | z-score: -2.1
